Data as given in PubChem BioAssay AID1159580 (chemical genetic matrix, 2015).
“And” between values parts separate entries of the source, which are not always exact repeats. Identical values can stand only once. The campaign covered roughly 5,500 compounds. About 2,000 (36%) were called active. Not shown: some 18% with an inconclusive outcome. No stated cut-off is given here; in the data, active means normalized growth mostly below about 0.91 (no sharp cut-off); inconclusive means no clear call, values can overlap the other calls; inactive means mostly above about 0.92. The list shows a part of the results.

Test: chemical genetic growth profiling, strain panel (AID 1159580);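 further: tested at 20 µM; growth read once vehicle control cultures reached saturation at 30 °C; 1 = growth at the plate median or of vehicle wells; lower values mean less growth of the strain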
Conditions: S. cerevisiae deletion strains, growth OD

Measured: normalized growth

C=CC(C1=CC(=O)C(OC)=CC1=O)c1ccc(OC)cc1 (stereo unspecified)
active: locus YAL021C, strain ccr4, active compounds read low 0.873 | locus YAL026C, strain drs2, active compounds read low 0.765 | locus YAL030W, strain snc1, active compounds read low 0.893 | locus YBL061C, strain skt5, active compounds read low 0.872 | locus YBR009C, strain hhf1, active compounds read low 0.661 | locus YBR023C, strain chs3, active compounds read low 0.853 | locus YBR231C, strain swc5, active compounds read low 0.854 | locus YBR279W, strain paf1, active compounds read low 0.883 | locus YCL011C, strain gbp2, active compounds read low 0.857 | locus YCL016C, strain dcc1, active compounds read low 0.81 | locus YCL069W, strain vba3, active compounds read low 0.911 | locus YDL192W, strain arf1, active compounds read low 0.871 | locus YDR069C, strain doa4, active compounds read low 0.889 | locus YDR101C, strain arx1, active compounds read low 0.906 | locus YDR137W, strain rgp1, active compounds read low 0.596 | locus YDR159W, strain sac3, active compounds read low 0.813 | locus YDR162C, strain NBP2, active compounds read low 0.801 | locus YDR195W, strain ref2 1.16 [resistant] | locus YDR318W, strain mcm21, active compounds read low 0.843 | locus YDR388W, active compounds read low 0.601 | locus YDR392W, strain spt3, active compounds read low 0.23 | locus YDR502C, strain sam2, active compounds read low 0.893 | locus YEL003W, strain gim4, active compounds read low 0.803 | locus YEL061C, strain CIN8 (second series), active compounds read low 0.876 | locus YER015W, strain faa2, active compounds read low 0.906 | locus YER016W, strain bim1, active compounds read low 0.912 | locus YER155C, strain BEM2 (second series), active compounds read low 0.476 | locus YER167W, strain BCK2, active compounds read low 0.829 | locus YFR010W, strain ubp6, active compounds read low 0.887 | locus YGL086W, strain mad1, active compounds read low 0.87 | locus YGL173C, strain kem1, active compounds read low 0.853 | locus YGL240W, strain doc1, active compounds read low 0.743 | locus YGL253W, strain hxk2, active compounds read low 0.813 | locus YGR135W, strain pre9, active compounds read low 0.856 | locus YHR013C, strain ard1, active compounds read low 0.6 | locus YHR079C, strain IRE1 (second series), active compounds read low 0.893 | locus YHR142W, strain chs7, active compounds read low 0.637 | locus YHR200W, strain rpn10, active compounds read low 0.907 | locus YIR030C, strain dcg1, active compounds read low 0.882 | locus YJL095W, strain BCK1 (second series), active compounds read low 0.809 | locus YJL129C, strain trk1, active compounds read low 0.868 | locus YJL164C, strain tpk1, active compounds read low 0.759 | locus YJL166W, strain qcr8, active compounds read low 0.588 | locus YJL187C, strain SWE1, active compounds read low 0.841 | locus YJR043C, strain POL32, active compounds read low 0.832
inactive: locus YAL013W, strain DEP1, active compounds read low 0.956 | locus YBR021W, strain FUR4, active compounds read low 0.957 | locus YBR171W, strain sec66, active compounds read low 0.983 | locus YBR229C, strain ROT2, active compounds read low 0.968 | locus YCL029C, strain bik1, active compounds read low 0.917 | locus YCL061C, strain MRC1, active compounds read low 0.981 | locus YCR088W, strain abp1, active compounds read low 0.983 | locus YDL005C, strain med2, active compounds read low 1.01 | locus YDL035C, strain GPR1, active compounds read low 0.896 | locus YDL040C, strain nat1, active compounds read low 0.975 | locus YDL074C, strain BRE1, active compounds read low 0.827 | locus YDL101C, strain DUN1, active compounds read low 0.939 | locus YDL134C, strain PPH21, active compounds read low 0.961 | locus YDL185W, strain tfp1, active compounds read low 0.976 | locus YDR001C, strain nth1, active compounds read low 0.982 | locus YDR150W, strain NUM1, active compounds read low 0.985 | locus YDR297W, strain sur2, active compounds read low 0.934 | locus YDR334W, strain swr1, active compounds read low 0.918 | locus YDR335W, strain msn5, active compounds read low 0.94 | locus YEL037C, strain rad23, active compounds read low 0.946 | locus YEL061C, strain CIN8, active compounds read low 0.982 | locus YER110C, active compounds read low 0.905 | locus YER111C, strain swi4, active compounds read low 0.984 | locus YER155C, strain BEM2, active compounds read low 0.973 | locus YGL078C, strain dbp3, active compounds read low 0.978 | locus YGL167C, strain pmr1, active compounds read low 0.978 | locus YGL227W, strain vid30, active compounds read low 0.993 | locus YGL248W, strain PDE1, active compounds read low 0.948 | locus YGR078C, strain PAC10, active compounds read low 0.875 | locus YGR229C, strain SMI1, active compounds read low 0.812 | locus YGR252W, strain gcn5, active compounds read low 0.77 | locus YHR027C, strain rpn1, active compounds read low 0.948 | locus YHR030C, strain SLT2, active compounds read low 0.957 and 1 | locus YHR079C, strain IRE1, active compounds read low 1.03 | locus YHR094C, strain hxt1, active compounds read low 0.947 | locus YHR129C, strain ARP1, active compounds read low 0.939 | locus YIL066C, strain RNR3, active compounds read low 0.879 | locus YIL073C, strain SPO22, active compounds read low 0.929 | locus YIL125W, strain kgd1, active compounds read low 0.952 | locus YJL092W, strain hpr5, active compounds read low 0.948 | locus YJL095W, strain BCK1, active compounds read low 0.894 and 1.04 | locus YJL115W, strain asf1, active compounds read low 0.973 | locus YJL134W, strain LCB3, active compounds read low 0.967 | locus YJL154C, strain vps35, active compounds read low 0.96 | locus YJL168C, strain set2, active compounds read low 0.947 | locus YJL187C, strain SWE1 (second series), active compounds read low 0.933
